From PubChem BioAssay
Most compounds without a hit are left out; they make up all but 3.9% or so of the library.
Eya2 inh: inhibitors of human Eya2 phosphatase activity; O00167; recombinant Eya2, OMFP fluorescence dephosphorylation (OMFP is methylfluorescein phosphate); Potency, µM (highest dose often 76.9 µM), usual class: inhibitors; actives 0.006% (n = 330,000); AID 488837
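Eya2 (0.2 uM) preincubated 10 min at ambient with compound, then OMFP substrate added at 50 uM; 10 min reaction in 50 mM HEPES pH 7.5, 50 mM NaCl, 5 uM MgCl2, 0.05% BSA, 1 mM DTT. Fluorescence read at Ex 485/Em 525 nm.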
USP2a block: blocks human ubiquitin-specific protease USP2a; O75604; USP2 core, Ub-CHOP2 coupled fluorogenic reporter, 485/531; Potency, µM (titrated, usually from 38.3 µM), usual class: inhibitors; actives 0.01% (n = 330,000); AID 463254
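USP2 core (10nM final) preincubated 30min RT with compound in 20mM Tris-HCl pH 8.0, 2mM CaCl2, 2mM beta-mercaptoethanol, 0.05% CHAPS; 25nM Ub-CHOP2 plus 25nM reporter substrate added, fluorescence (Ex485/Em531) read after 60min.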
D1 agonist: agonists of human D1 dopamine receptor | P21728 | HEK293 T-REx D1 cells, calcium flux, agonist mode | activation, % at 2 µM | actives 1% (n = 360,000) | AID 504660; in the data active = activation above about 30%
Target sequence (P21728 whole entry, looked up): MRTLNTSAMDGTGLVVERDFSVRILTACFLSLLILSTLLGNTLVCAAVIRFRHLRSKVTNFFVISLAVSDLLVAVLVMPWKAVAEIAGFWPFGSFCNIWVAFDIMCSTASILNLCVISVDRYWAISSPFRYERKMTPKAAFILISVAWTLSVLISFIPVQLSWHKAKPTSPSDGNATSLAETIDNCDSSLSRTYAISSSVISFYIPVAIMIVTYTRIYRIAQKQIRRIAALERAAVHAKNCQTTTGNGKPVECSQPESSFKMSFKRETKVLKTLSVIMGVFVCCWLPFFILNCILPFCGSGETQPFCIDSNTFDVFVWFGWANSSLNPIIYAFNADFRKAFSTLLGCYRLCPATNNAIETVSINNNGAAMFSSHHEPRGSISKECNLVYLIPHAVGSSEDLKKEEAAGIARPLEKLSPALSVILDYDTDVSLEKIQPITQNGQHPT
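Tetracycline-induced HEK293 TREx D1 cells, force-coupled to calcium signalling, were dye-loaded with a no-wash calcium kit. Compound was pin-added after a 10 s baseline. Fluorescence was read kinetically at 1 cycle/s for 180 s, with calcium rises flagged as agonism.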
D1 potentiator: potentiators of human D1 dopamine receptor; HEK293 TREx D1 cells, calcium flux, dopamine EC20 potentiation; P21728; actives 0.036% (n = 360,000); potentiation, % at 10 µM; AID 504651; in the data active = potentiation above about 30%
GALK inh: galactokinase (human) inhibition; P51570; Purified GALK, Kinase-Glo residual ATP luminescence; Potency, µM (highest dose often 57.5 µM), hits mostly inhibitors; actives 0.007% (n = 270,000)
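Compounds were pin-transferred into ATP buffer (35 uM final), then GALK plus galactose (5 nM, 100 uM final) was added. After 1 h at room temperature, Kinase-Glo Plus was added and luminescence read after 10 min.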
D1 antagonist: human D1 dopamine receptor antagonism; HEK293 TREx D1 cells, calcium flux, dopamine EC80; hits give low values; activity change, negative = inhibition, % at 10 µM; actives 3.2% (n = 360,000); in the data active = activity change below about -30%
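Tetracycline-induced HEK293 T-REx cells with force-coupled D1 receptor were loaded with a no-wash calcium dye. Compound was added after a 10 s baseline and read kinetically for 180 s; EC80 dopamine was then added and calcium flux followed another 180 s.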
Of the large screens only hits and unclear results are named; the others gave an inactive call. Unless noted, calls come from the whole dose curve; as a rule, active = well fitted inhibition curve with a large enough effect; inconclusive = small, poorly fitted or top-dose-only effect, or effect the other way; inactive = flat fitted curve, though single readings scatter.

CC(C)NC(=O)N1[C@H](c2cccs2)[C@@H](C)C(=O)[C@@H](C)[C@@H]1c1cccs1	none (no result: Eya2 inh, USP2a block, GALK inh)
C=CCNC(=O)CSc1cc([N+](=O)[O-])cc(S(=O)(=O)Cc2ccccc2)c1	none
O=C1S/C(=C\c2ccc(N3CCOCC3)o2)C(=O)N1Cc1c(F)cccc1Cl	D1 agonist 62
COC(=O)C1=C(C)N(Cc2ccccc2)C(=NCC(C)C)N[C@H]1c1cccc(C(F)(F)F)c1	none (no result: D1 agonist, D1 potentiator, GALK inh, D1 antagonist)
COc1ccc(OC)c(NC(=O)CC(=O)Nc2ccc3nc4n(c(=O)c3c2)CCCCC4)c1	none (no result: Eya2 inh, USP2a block, GALK inh)
CC(C)c1ccccc1Oc1c(C(F)(F)F)oc2c(CN3CCN(C)CC3)c(O)ccc2c1=O	D1 antagonist -33 (no result: Eya2 inh, USP2a block, GALK inh)
COc1ccc(N(CC(=O)Nc2ccccc2C)S(=O)(=O)c2ccccc2[N+](=O)[O-])c(OC)c1	none
COc1cccc(-c2ccc3c(N)c(C(=O)c4ccc(Cl)cc4)sc3n2)c1	D1 agonist 98 (no result: Eya2 inh, USP2a block, GALK inh)
O=C(NCc1ccc2c(c1)OCO2)c1n[nH]c(=O)c2ccccc12	D1 antagonist -50
COc1ccc(C2CCCN2C(=S)Nc2ccccc2C)cc1OC (configuration not stated)	none
Cc1ccc(-n2nc(C)c3c(C(F)(F)F)cc(-c4cccnc4)nc32)cc1C	D1 antagonist -50 (no result: Eya2 inh, USP2a block, GALK inh)
O=C(NCc1ccc(F)cc1)c1ccc2c(c1)nnn2C1CCCC1	none (no result: Eya2 inh, USP2a block, GALK inh)
CCC(=O)N1c2ccccc2CC1C(=O)NCCCN1CCN(c2cccc(Cl)c2)CC1 (configuration not stated)	D1 antagonist -53 (no result: Eya2 inh, USP2a block, GALK inh)
CCOc1ccc(CN(C(=O)c2cccs2)C2CCS(=O)(=O)C2)cc1 (configuration not stated)	D1 antagonist -43
OC(CCCN1CCC(O)(c2ccc(Cl)cc2)CC1)c1ccc(F)cc1 (configuration not stated)	D1 agonist 32, D1 antagonist -37
CN1CCc2c(sc(NC(=O)CSc3ccccc3)c2-c2nc3ccccc3s2)C1	D1 agonist 400, D1 antagonist -54 (no result: Eya2 inh, USP2a block, GALK inh)
O=C(COc1ccccc1Cl)Nc1ccc(N2CCCC2)cc1	none
Cc1ccc(CS(=O)(=O)Cc2ccc(C(=O)NCc3cccnc3)o2)cc1	D1 antagonist -32.7
O=C(CSc1nc(O)c(Cc2ccccc2)c(=O)n1-c1ccccc1)N1CCOCC1	none
COc1ccc(-c2nc3scc(CCNC(=O)c4cc(OC)cc(OC)c4)n3n2)cc1	none (no result: Eya2 inh, USP2a block, GALK inh)
COc1cccc(CN2CCN(Cc3cc(OC)c(OC)c(OC)c3)CC2)c1OC	none
O=C(NNC(=O)c1cc(-c2cccc(Br)c2)nc2ccccc12)c1csc(N2CCOCC2)n1	D1 antagonist -84.0 (no result: GALK inh)
O=C(Nc1ccc(OCc2ccccc2)cc1)c1ccccc1	none
COc1ccc(CNCCC(c2ccc(C)cc2)c2ccco2)cc1 (configuration not stated)	D1 agonist 92 (no result: Eya2 inh, USP2a block, GALK inh)
CCOC(=O)Cc1csc(NC(=O)c2ccc(NC(C)=O)cc2)n1	none
CN(C)S(=O)(=O)c1ccc(NC(=O)COC(=O)C2COc3ccccc3O2)cc1 (configuration not stated)	D1 antagonist -94
O=C(NCCN1CCN(c2cccc(Cl)c2)CC1)Nc1ccccc1C(F)(F)F	D1 antagonist -43 (no result: Eya2 inh, USP2a block, GALK inh)
CCN(C(=O)CCS(=O)(=O)c1cc2c(cc1C)NC(=O)CO2)c1cccc(C)c1	none (no result: Eya2 inh, USP2a block, GALK inh)
O=C(OCCN1CCN(C2=NS(=O)(=O)c3ccccc32)CC1)c1cccc(Br)c1	none
O=C(NCc1ccc2c(c1)OCO2)C1CCC(CNS(=O)(=O)c2cccc3nsnc23)CC1 (configuration not stated)	D1 antagonist -51.7 (no result: D1 potentiator)
Cc1ccc(S(=O)(=O)NC2CCCCCCC2)cc1	none
COC(=O)CN1C(=O)CSc2ccc(S(=O)(=O)Nc3ccccc3)cc21	none (no result: Eya2 inh, USP2a block, GALK inh)
CN1C(=O)/C(=C\c2ccc(N(C)C)cc2)OC1=S	D1 agonist 523, D1 antagonist -66
COc1ccccc1N1CCN(CCCCCCOc2ccc(F)cc2)CC1	D1 antagonist -45 (no result: GALK inh)
O=C(NC1CC(=O)N(c2cccc(F)c2)C1)c1ccc(Br)o1 (configuration not stated)	none (no result: Eya2 inh, USP2a block, GALK inh, D1 antagonist)
Cc1c(C)n(Cc2ccc(F)cc2)c2ccc(C(=O)NCc3ccco3)cc12	D1 antagonist -75 (no result: Eya2 inh, USP2a block, GALK inh)
CCN(CC)c1ccc(NC(=O)CCS(=O)(=O)c2cc3c(cc2Cl)NC(=O)CO3)c(C)c1	none (no result: Eya2 inh, USP2a block, GALK inh)
Cc1ccc(-n2ncc(C(=O)NCc3ccccc3C)c2-n2cccc2)cc1	none (no result: Eya2 inh, USP2a block, GALK inh)
O=C(Cc1cccc2ccccc12)NCC(=O)Nc1ccccc1F	D1 antagonist -51
COc1cccc(-c2cn3c(n2)sc2cc(C(=O)NCc4cccs4)ccc23)c1	none (no result: Eya2 inh, USP2a block, GALK inh)
CCn1c(C)c(C)c2cc(C(=O)NCc3ccc(N(C)C)cc3)ccc21	none (no result: Eya2 inh, USP2a block, GALK inh)
Cc1noc(C)c1COc1ccccc1C(=O)N(C)CC(=O)Nc1ccc(F)cc1	D1 potentiator 34 (no result: GALK inh)
Clc1ccccc1-c1ccc2ncnc(NCc3cccs3)c2c1	D1 antagonist -42 (no result: GALK inh)
CCOC(=O)c1ccc(NC(=O)CSc2nc(-c3cccs3)cc(C(F)(F)F)c2C#N)cc1	D1 agonist 50 (no result: Eya2 inh, USP2a block, GALK inh)
CN(C(=O)Cn1c(=O)n(Cc2ccc(C(=O)NCc3ccc4c(c3)OCO4)cc2)c(=O)c2ccccc21)c1ccccc1	none (no result: Eya2 inh, USP2a block, GALK inh)
O=C(Nc1ccc(OCc2ccccc2)cc1)c1cccnc1	D1 agonist 61
CCN(CC)c1ccc(/C=C(\C#N)C(=O)NCc2ccccc2)cc1	D1 agonist 57.7
Cc1ccc(C(=O)CSc2ncc3c(n2)-c2ccccc2N(Cc2ccc(Cl)cc2)S3(=O)=O)cc1	none (no result: Eya2 inh, USP2a block, GALK inh)
O=C(O)c1ccc2c(c1)C(=O)N(C(Cc1ccccc1)C(=O)O)C2=O (configuration not stated)	none
CC(OC(=O)/C(C#N)=C/c1ccc(N(C)C)cc1)C(=O)NCc1ccco1 (configuration not stated)	D1 agonist 35.0 (no result: GALK inh)
O=C(NC1CCN(Cc2ccc3ccccc3c2)CC1)c1ccccc1	none
Cc1ccc(CN2CCc3nc(SCC(=O)Nc4cccc(C)c4C)[nH]c(=O)c3C2)cc1	none (no result: Eya2 inh, USP2a block, GALK inh)
COc1ccc(-c2noc(N3CCN(c4cccc(C)c4C)CC3)n2)cc1OC	none (no result: Eya2 inh, USP2a block, GALK inh)
COc1ccc(NC(=O)COc2ccc(C)nc2[N+](=O)[O-])cc1S(N)(=O)=O	D1 antagonist -39.5 (no result: GALK inh)
COc1ccc(-c2cc(C(F)(F)F)nc(SCCC(=O)Nc3ccc(OC)c(OC)c3)n2)cc1	none (no result: Eya2 inh, USP2a block, GALK inh)
O=C(c1ccccc1-c1nc(-c2ccc(Cl)cc2)no1)N1CCCC1	D1 antagonist -35
CC1=C(C)C(=O)C(N2CCOCC2)=CC1=O	none
